Test results taken from the supplement of paper PMC6555819.

Test system: VDR:RXRa (NR concentration 270 nM, RXRa partner concentration 90 nM)
Assay: PBM binding z-score (relative to random genomic background probes); higher = stronger binding; sequences stand for … in GC…GCGATTGACAGCGTAGAATGAAGG
Method: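 Protein-binding microarray (Agilent 4x180K custom design, double-stranded 60-nt probes: 5' GC cap, 34-nt variable region, 24-nt constant primer region; full probe sequence given). Purified or IVT nuclear receptor:RXRα heterodimers (3:1 NR:RXRα, mostly 270:90 nM) or homodimers were incubated for 1 h in PBS with 2% milk and no ligand, then detected with Alexa488 antibodies. Fluorescence from o1-orientation probes (~5 replicates averaged) was converted to z-scores against 500 random hg19 background probes. Variable regions are seed direct-repeat (DR0–DR5) sites, all their single-nucleotide variants and half-site ablations.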

| Sequence | PBM binding z-score |
| --- | --- |
| CGTCCAAGGTCAATGCTAGGTCCGTGAAAGCATT | 3.86 |
| ACTATTAGCTGACTTAGGGCAACCGATACGACGC | -0.114 |
| TTACCAAGGTAAGCTGAGGTCGTTGATCCAACTC | 2.84 |
| GCTTACCGGTCAAAGGTTATAGCATGAATAGAAT | 2.81 |
| CCTTACGGGTCACTGACAGGTTATAGCATTTGGA | 3.8 |
| GCTGCCAGGTCAACTGATGGTCAGCTAAAGCTCG | 2.62 |
| CTCGAAAGGTCCTGCTCAGGTGAGTATACCAAAC | -0.0691 |
| CAAACTAGGTCAAGGTCAACGTCGGTTTGTGCCA | 5.02 |
| TCGAATAGGTTAGGGGCATTCAGAATGGCGTCGA | 0.8 |
| ATCTCTTGGTAACAAGTTCAGTGAAAGAGAGGAC | 1.84 |
| AGAACGAGGTTATACGTAGATCAGGGAAGAAAGT | 1.08 |
| CATACAAGGTCAGCTAGGCCAGAGTAGGGACGGC | 3.81 |
| TCGAGTAAGTTAGTCGGGGCATTCAGCCAACATA | -0.133 |
| CCTAGTTGGTCAAGGTCACACAGGCTATAGGTAC | 4.72 |
| GGAACGAGGGCAAAGTTGATTGCATCTGTCGACG | 1.34 |
| CAAACTAGGTCACCGGCAGGTCAAAGTCCGCATG | 5.36 |
| CTCGAAAGGTAGTGCTCAGGTGAGTATACCAAAC | -0.361 |
| ACTAGTTGGTCAGATGAGGTCACACACAATTCGG | 4.58 |
| TCATATAGGTAACGGTGAAAGTCGAACGATATGA | 0.164 |
| ACAGACAGGTGAGTGCAGGTAACTCAGCTGGACG | -0.127 |

| Sequence | PBM binding z-score |
| --- | --- |
| CCGACTGGGGCATAAGATTACCATAAGCCAGCCC | -0.534 |
| CAAACTAGGTCACAGAGGTCAAAGGCCGTGCGTA | 8.04 |
| TCTTGTAGATCAAGCGGGTTAAGAAAGCCTGAGT | 0.54 |
| AGAACGAGGGCAATGGGTTGATAGCACGGGTGGC | 5.47 |
| CTACCAAGGTGAACAAGGTCGTTGTTTACTATTC | 6.2 |
| CGAACTAGGTCAGAACAGGCCAGTGAAGGATGAT | 0.281 |
| CGTCCAAGGTCAGCAGGTCAGTCAAAGCGACGTG | 4.02 |
| TGAATGAGGTTATAAGAGCAGGGAACGTTGCAAA | 0.901 |
| CCTGCTCGGTCATGGTCAGCTAATCTACAGTATG | -0.315 |
| TCATCTAGGTAAACAGGTGAAAGTCCGTAAGTTA | 0.914 |
| CCAACTGGGCCATTCAGAGGTCATTGATCATATG | 3.92 |
| TCGAGTAGGTTAGTCGAGGCATTCAGCCAACATA | -0.258 |
| ACTATTAGTTGACTTAAGGCAACCGATACGACGC | 0.358 |
| CGTCAAAGTTCAAGGTAACGTATCAGAAAGCAGC | 3.97 |
| TCATATAGGTAAAAGTGAAAGTCGAACGATATGA | 0.265 |
| TAGCCTAGGTCAGATCGGGCCAGTAAACGCTATA | 0.5 |
| TGAATGAGGTTATAGGATCAGGGAACGTTGCAAA | 1.13 |
| CGTCACAGTTCAAGGTAACGTAACAGAAAGCAGC | 1.61 |
| CCGTGTAGGTTATGGGGCATTCAGGCAACGGTGA | 0.11 |
| CGTGCAAGGTCAATGCTAGGTCAGTGAAAGCATT | 5.24 |
